From PubChem BioAssay (Tox21)
“And” between values parts separate entries of the source, which are not always exact repeats. Equal values may be shown once. Results filed as inconclusive are left out. A structure can be active in one record and inactive in another. The source made the active and inactive calls. Calls come from the whole dose curve; as a rule, active = well fitted inhibition curve with a large enough effect in the repeat runs; inconclusive = weak or mixed curves; inactive = flat fitted curve, though single readings scatter.
% is set by controls: 0 for no effect and ±100 for the full control effect.

These compounds were tested against Luciferin 4-monooxygenase (Photinus pyralis) (UniProt P08659) (assay: qHTS assay to identify small molecule inhibitors of firefly luciferase (AID 1224835; note: nearly all actives have a fitted effect of over 25% in size)). Conditions: purified P. pyralis luciferase, luminescence inhibition; series mostly up to 115 µM; activity change, negative = inhibition: at the top concentration.
Chain of Luciferin 4-monooxygenase (Photinus pyralis) (P08659 whole entry, looked up): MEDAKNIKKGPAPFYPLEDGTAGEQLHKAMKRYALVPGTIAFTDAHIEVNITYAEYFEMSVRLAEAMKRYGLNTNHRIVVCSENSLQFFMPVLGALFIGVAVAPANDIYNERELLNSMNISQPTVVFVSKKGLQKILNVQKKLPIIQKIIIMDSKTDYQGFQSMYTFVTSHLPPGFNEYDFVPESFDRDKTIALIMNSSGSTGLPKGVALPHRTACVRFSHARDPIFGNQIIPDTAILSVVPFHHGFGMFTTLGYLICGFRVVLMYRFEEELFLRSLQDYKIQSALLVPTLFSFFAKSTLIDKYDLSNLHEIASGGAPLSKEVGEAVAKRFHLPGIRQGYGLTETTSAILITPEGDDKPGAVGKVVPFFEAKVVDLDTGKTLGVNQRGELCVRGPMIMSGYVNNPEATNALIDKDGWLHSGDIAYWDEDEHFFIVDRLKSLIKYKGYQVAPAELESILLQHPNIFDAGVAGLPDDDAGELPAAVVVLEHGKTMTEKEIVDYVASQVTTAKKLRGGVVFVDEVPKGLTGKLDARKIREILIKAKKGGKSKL
From the text: U.S. Tox21 Program National Center for Advancing Translational Sciences [NCATS] NIH Chemical Genomics Center [NCGC] U.S. Environmental Protection Agency [EPA] National Institutes of Environmental Health Sciences [NIEHS] National Toxicology Program [NTP] U.S. Food and Drug Administration [FDA] Tox21 Assay Overview: Firefly (Photinus pyralis) luciferase is one of the most commonly used transcriptional reporters. Firefly luciferase reporter-gene assays are generally considered one of the most sensitive assay types (Wood, 1995; Wood, 1998). However, it was initially observed, in 1991, by Thompson et al., that compounds that resemble the substrates of firefly luciferase (FLuc) can act as competitive inhibitors of the enzyme, and that these compounds, upon interaction with luciferase in the cell, can actually stabilize the protein and increase its half-life. Previous profiling work by other groups to determine the prevalence of compounds that affect FLuc enzymatic activity (PubChem AID 411) identified that ~3% of the MLSMR library (then at ~72K) inhibited FLuc. […] Thus the Tox21 10K library is profiled for activity against FLuc using a biochemical assay of purified FLuc and KM concentrations of FLuc substrates (D-luciferin and ATP).
These assay plates were then treated with 23nL of compound or DMSO using a Kalypsys pin tool, which allows for delivery of a 6-point interplate titration of each compound to the assay plate (quantitative HTS.) 1 uL of firefly luciferase mix (containing 50 mM Tris acetate, pH 7.6, 0.04 uM P. pyralis luciferase, 0.01% Tween, 0.05% BSA and dH2O) was then delivered by FRD to each well. Luciferase activity was then measured using a ViewLux CCD imager.
CC(C)(C)C1CCC(=O)CC1 was tested, and the “activity change, negative = inhibition” value was 2.04% (inactive).
CCCCCCCCCCCCOC(=O)c1ccc(O)cc1 was tested, and the “activity change, negative = inhibition” value was -1.1% (inactive).
COc1ccc(NC(=O)CC(C)=O)cc1 was tested, and the “activity change, negative = inhibition” value was -0.124% (inactive).
With CCCCCc1ccc(Cl)cc1 the “activity change, negative = inhibition” value was 3.66% (inactive).
For CCC(COC(=O)CCS)(COC(=O)CCS)COC(=O)CCS, the “activity change, negative = inhibition” value was -2.28% (inactive).
Nc1cc(Cl)c(O)c(Cl)c1 was tested, and the “activity change, negative = inhibition” value was -2.49% (inactive).
For O=C1C(c2[nH]c3ccc(S(=O)(=O)O)cc3c2O)=Nc2ccc(S(=O)(=O)O)cc21, the Potency was 31.7 µM (active).
In the case of OCC(F)(F)F, the “activity change, negative = inhibition” value is reported as 0.272% (inactive).
For Nc1ccc(NCCO)c([N+](=O)[O-])c1, the Potency was 35.6 µM (active).
For Cc1nc2n(c(=O)c1CCN1CCC(c3noc4cc(F)ccc34)CC1)CCCC2, the “activity change, negative = inhibition” value was 1.17% [at 52.9 µM] (inactive).
In the case of O=C(/C=C/c1ccccc1)OC/C=C/c1ccccc1, the Potency is reported as 71 µM (active).
CC(=O)CC(=O)Nc1ccc(S(=O)(=O)O)cc1 was tested, and the “activity change, negative = inhibition” value was -1.63% (inactive).
O=C1c2ccccc2C(=O)N1SC1CCCCC1 was tested, and the Potency was 25.2 µM (active) and 17.8 µM (active).
In the case of C=CCn1c(=O)n(CC=C)c(=O)n(CC=C)c1=O, the “activity change, negative = inhibition” value is reported as 15.5% (inactive).
With c1ccsc1 the “activity change, negative = inhibition” value was 3.18% (inactive).
For CC[C@H](C)COC(=O)/C=C/c1ccc(N=Cc2ccc(OC)cc2)cc1, the Potency was 4.47 µM (active).
For Cc1ccc(C(C)C)cc2c(C)ccc1-2, the “activity change, negative = inhibition” value was 6.9% [at 52.9 µM] (inactive).
With CCCC1CCC(=O)CC1 the “activity change, negative = inhibition” value was 2.05% (inactive).
For C=C(CC)C(=O)c1ccc(OCC(=O)O)c(Cl)c1Cl, the Potency was 79.1 µM (active) and inactive.
In the case of Oc1ccccc1O, the Potency is reported as “inactive”.
C=Cc1ccccc1C=C was tested, and the “activity change, negative = inhibition” value was 1.7% [at 300 µM] (inactive).
For COc1ccc2cc1Oc1ccc(cc1)C[C@H]1c3c(cc4c(c3Oc3cc5c(cc3OC)CCN(C)[C@@H]5C2)OCO4)CCN1C, the “activity change, negative = inhibition” value was 1.96% [at 52.9 µM] (inactive).
With CN1CCN(Cc2cc(-c3ccc4[nH]c(=O)oc4c3)co2)[C@@H](c2ccc(F)cc2)C1 the “activity change, negative = inhibition” value was 27.5% (inactive).
For CN(C)[C@@H](CCOc1cccc2ccccc12)c1ccccc1, the “activity change, negative = inhibition” value was 2.05% [at 52.9 µM] (inactive).
With COc1cc(/C=C/c2ccccc2)oc(=O)c1 the Potency was 7.35 µM (active).
With CCN(CC)c1ccc2c(-c3ccc(S(=O)(=O)O)cc3S(=O)(=O)[O-])c3ccc(=[N+](CC)CC)cc-3oc2c1 the Potency was 26 µM (active).
In the case of CCN1C(=O)c2ccccc2C1Nc1ccc(OCCN2CCCCC2)cc1 (stereo not given), the “activity change, negative = inhibition” value is reported as 3.85% [at 52.9 µM] (inactive).
COC(C)=O was tested, and the “activity change, negative = inhibition” value was 4.05% (inactive).
With CN1CCCCC1CCN1c2ccccc2Sc2ccc(S(C)=O)cc21 (stereo not given) the “activity change, negative = inhibition” value was 2.11% [at 52.9 µM] (inactive).
CCOC(=O)c1ccc(C2CCC(NC[C@H](O)COc3ccc(O)c(NS(C)(=O)=O)c3)CC2)cc1 (stereo not given in full) was tested, and the “activity change, negative = inhibition” value was -4.1% (inactive).
With O=C(O)c1cc(N=Nc2ccc([N+](=O)[O-])cc2)ccc1O the Potency was 0.878 µM (active).
With C#C[C@]1(OC(C)=O)CC[C@H]2[C@@H]3CCC4=C/C(=N/O)CC[C@@H]4[C@H]3CC[C@@]21CC the “activity change, negative = inhibition” value was -1.17% [at 52.9 µM] (inactive).
COC1=C(OC)C(=O)C(CCCCCCCCCCO)=C(C)C1=O was tested, and the “activity change, negative = inhibition” value was -8.59% [at 52.9 µM] (inactive).
COC(=O)c1ccccc1OC was tested, and the “activity change, negative = inhibition” value was -1.22% (inactive).
In the case of Cc1c(F)c(N2CCNC(C)C2)cc2c1c(=O)c(C(=O)O)cn2C1CC1 (stereo not given), the “activity change, negative = inhibition” value is reported as 0.1% [at 52.9 µM] (inactive).
With CCCCOC(=O)CC the “activity change, negative = inhibition” value was 0.539% (inactive).
In the case of NC(=O)c1cccc([N+](=O)[O-])c1, the “activity change, negative = inhibition” value is reported as 2.65% (inactive).
In the case of COc1ccc2c(c1)c(CC(=O)OC/C=C(\C)CC/C=C(\C)CCC=C(C)C)c(C)n2C(=O)c1ccc(Cl)cc1, the “activity change, negative = inhibition” value is reported as 1.86% [at 52.9 µM] (inactive).
For Clc1nnc(Cl)c2ccccc12, the “activity change, negative = inhibition” value was -0.799% (inactive).
For C=Cc1cccc(C)c1, the Potency was “inactive”.
